Among the test systems are HT29 colon; SNB-75 CNS; SNB-19 CNS; U251 CNS; PC-3 prostate; SK-MEL-5 melanoma; UACC-62 melanoma; LOX IMVI melanoma; SK-MEL-28 melanoma; SK-MEL-2 melanoma; EKVX NSCLC; SN12C renal; UO-31 renal; TK-10 renal; ACHN renal; CAKI-1 renal; A498 renal; CCRF-CEM leukemia; MOLT-4 leukemia; SR leukemia.
Experiment in all cases: NCI-60 one-dose screen, 48 h (100 = growth as untreated, 0 = no growth, -100 = all killed)
Conditions in all cases: 10 µM unless noted

Structures are written as SMILES. This is part of a sample that, as a whole, favours compounds with a hit. Of some 83,000 tested, about 20% had one in any assay.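 A percent growth of 40 corresponds to 60% growth inhibition; 0 means no net growth; -100 means all cells died. Active threshold: below 10.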 A number with no mark means an inactive call. The source made the active and inactive calls.

As to `OC(CCC(O)(c1ccccc1)c1ccccc1)(c1ccccc1)c1ccccc1`, the growth in the assay on HT29 colon is 78.4%; with SNB-75 CNS it was 83.9%; in the assay with SNB-19 CNS, 106%; with U251 CNS, 87.7%; with PC-3 prostate, 24.4%; in the assay on SK-MEL-5 melanoma, 90.6%. Besides, the growth is 62.2% in the assay with UACC-62 melanoma; 71.4% in the assay with LOX IMVI melanoma; 112% with SK-MEL-28 melanoma; 97.5% with SK-MEL-2 melanoma; 58.8% with EKVX NSCLC; 88% in the assay on SN12C renal. Also, the growth in the assay on UO-31 renal is 74.7%; in the assay on TK-10 renal, 107%; in the assay with ACHN renal it was 100%; in the assay with CAKI-1 renal, 44.4%; in the assay with A498 renal, 60.2%; in the assay with CCRF-CEM leukemia, 33.5%. The values for the growth with MOLT-4 leukemia and in the assay with SR leukemia were 18.5% and 79.6%, respectively.

For `CCOc1ccccc1C(=O)OCC(=O)Nc1cccc(S(=O)(=O)N(C)C)c1`, the growth was 98.6% in the assay on HT29 colon; 82.7% in the assay with SNB-75 CNS; 83.5% in the assay on SNB-19 CNS; 105% with U251 CNS; 107% in the assay with PC-3 prostate; 97.4% in the assay with SK-MEL-5 melanoma. Further, the growth in the assay on UACC-62 melanoma is 94.5%; in the assay with LOX IMVI melanoma it was 101%; in the assay on SK-MEL-28 melanoma it was 104%; in the assay with SK-MEL-2 melanoma it was 94.2%; in the assay with EKVX NSCLC it was 104%; in the assay with SN12C renal, 103%. The growth was 79% in the assay on UO-31 renal; 169% in the assay on TK-10 renal; 121% in the assay on ACHN renal; 95.2% with CAKI-1 renal; 118% in the assay on A498 renal; 169% in the assay on CCRF-CEM leukemia. Moreover, the growth in the assay with MOLT-4 leukemia and with SR leukemia was 105% each time.

In the case of `C[n+]1ccc(C#N)c2ccccc21`, the growth was 65.1% in the assay with HT29 colon; 85.7% in the assay with SNB-75 CNS; 109% in the assay on SNB-19 CNS; 104% with U251 CNS; 107% with PC-3 prostate; 99.1% in the assay on SK-MEL-5 melanoma. Besides, the growth is 115% in the assay on UACC-62 melanoma; 85.5% in the assay with LOX IMVI melanoma; 106% with SK-MEL-28 melanoma; 77.5% in the assay on SK-MEL-2 melanoma; 104% in the assay on SN12C renal; 55.4% in the assay with UO-31 renal. The growth in the assay on TK-10 renal is 129%; with ACHN renal, 81.9%; in the assay on A498 renal it was 95.3%; in the assay on CCRF-CEM leukemia, 54.1%; in the assay with MOLT-4 leukemia it was 64.5%.

Consider `O=C1/C(=N/O)CCc2ccccc21`, for which the growth in the assay on HT29 colon is 101%; with SNB-75 CNS, 82.2%; with SNB-19 CNS, 100%; with U251 CNS it was 103%; in the assay with PC-3 prostate, 59.8%; in the assay with SK-MEL-5 melanoma, 102%. For the same compound, the growth was 87.6% in the assay with UACC-62 melanoma; 76.5% in the assay with LOX IMVI melanoma; 121% with SK-MEL-28 melanoma; 113% in the assay on SK-MEL-2 melanoma; 88.8% in the assay on EKVX NSCLC; 96.1% in the assay with SN12C renal. In addition, the growth is 66.4% with UO-31 renal; 151% in the assay on TK-10 renal; 88.9% in the assay with ACHN renal; 102% with CAKI-1 renal; 4.19% (active) in the assay with CCRF-CEM leukemia; 113% with SR leukemia.

Regarding `Nc1nonc1-c1nc2ccccc2n1CC(=O)Nc1ccc2c(c1)COC2=O`, the growth is 85.1% with HT29 colon; 36.5% in the assay with SNB-75 CNS; 87.6% with SNB-19 CNS; 94.4% in the assay on U251 CNS; 80% in the assay on PC-3 prostate; 77.8% in the assay with SK-MEL-5 melanoma. Moreover, the growth with UACC-62 melanoma was 72.9%; in the assay with LOX IMVI melanoma, 73.2%; in the assay with SK-MEL-28 melanoma it was 93.1%; in the assay on SK-MEL-2 melanoma, 89.4%; in the assay on SN12C renal, 92.2%; in the assay on UO-31 renal it was 60.6%. Further, the growth in the assay with TK-10 renal is 94.7%; with ACHN renal, 92.2%; in the assay with CAKI-1 renal it was 74.5%; in the assay on A498 renal, 63.7%; in the assay with MOLT-4 leukemia it was 101%.

On to `O=C(NCCCO)c1cc(Cl)ccc1O`, for which the growth in the assay on HT29 colon is 3.68% (active); with SNB-75 CNS, 27.8%; in the assay with SNB-19 CNS, 31.1%; in the assay on U251 CNS, 12.3%; with PC-3 prostate, 7.13% (active); in the assay with SK-MEL-5 melanoma, 18.4%. The growth is 9.67% (active) in the assay with UACC-62 melanoma; 13.3% with LOX IMVI melanoma; 38% with SK-MEL-28 melanoma; -19% (active) in the assay with SK-MEL-2 melanoma; 12.9% in the assay on SN12C renal; 48.1% in the assay on UO-31 renal. The growth with TK-10 renal is 24.9%; in the assay with ACHN renal it was 14.6%; with A498 renal, 53.2%; with MOLT-4 leukemia, 33.2%; with SR leukemia, 26.1%.

With `C=C1c2c(C)nn(-c3ccc(C#CCOC4OC(CO)C(O)C(O)C4O)cc3)c2N(C)C23C[C@H]1C1(C)c4c(C)nn(-c5ccc(C#CCOC6OC(CO)C(O)C(O)C6O)cc5)c4N(C)C(C)(C[C@H]12)C3` (stereo partly drawn), the growth with HT29 colon is 8.04% (active); in the assay on SNB-75 CNS, 6.04% (active); with SNB-19 CNS, 2.15% (active); in the assay on U251 CNS, -35% (active); in the assay on PC-3 prostate, -26.1% (active); in the assay with SK-MEL-5 melanoma, -74.7% (active). The growth in the assay with UACC-62 melanoma was -36.7% (active); in the assay with LOX IMVI melanoma, -42.4% (active); with SK-MEL-28 melanoma, 5.91% (active); in the assay with SK-MEL-2 melanoma it was -43.5% (active); in the assay with SN12C renal, 8.29% (active); in the assay on UO-31 renal it was 21.1%. Also, the growth is 27.7% in the assay with ACHN renal; -29.8% (active) in the assay with CAKI-1 renal; 4.38% (active) in the assay on A498 renal; -30.2% (active) in the assay on CCRF-CEM leukemia; -14.9% (active) in the assay with MOLT-4 leukemia; 6.31% (active) in the assay with SR leukemia.

With `COC(=O)c1ccc2c(c1)nc(-c1ccc(O)c(OC)c1)n2-c1cc(C(C)(C)C)[nH]n1`, the growth in the assay with HT29 colon was 96.3%; in the assay with SNB-75 CNS, 111%; in the assay on SNB-19 CNS it was 101%; in the assay with U251 CNS, 93.3%; in the assay on PC-3 prostate, 65.8%; with SK-MEL-5 melanoma it was 83.6%. Moreover, the growth in the assay on UACC-62 melanoma was 88.3%; in the assay with LOX IMVI melanoma it was 96.8%; in the assay with SK-MEL-28 melanoma, 118%; in the assay with SK-MEL-2 melanoma, 92.3%; in the assay on SN12C renal, 97.7%; in the assay on UO-31 renal it was 50.9%. For the same compound, the growth was 116% in the assay with TK-10 renal; 108% in the assay with ACHN renal; 90.5% with A498 renal; 93.1% in the assay on CCRF-CEM leukemia; 81.2% with MOLT-4 leukemia.

In the case of `C/C(=N/N=C(N)N)c1ccc(Cl)cc1`, the growth is 80.9% in the assay with HT29 colon; 81.3% in the assay with SNB-75 CNS; 92.6% in the assay on SNB-19 CNS; 89.4% with U251 CNS; 42.3% in the assay on PC-3 prostate; 94.1% with SK-MEL-5 melanoma. The growth was 91.2% in the assay with UACC-62 melanoma; 86.5% in the assay on LOX IMVI melanoma; 178% with SK-MEL-28 melanoma; -5.11% (active) in the assay on SK-MEL-2 melanoma; 87.8% with EKVX NSCLC; 90.8% with SN12C renal. In addition, the growth with UO-31 renal is 78.2%; in the assay with TK-10 renal, 55.3%; with ACHN renal, 96.1%; with A498 renal, 188%; with CCRF-CEM leukemia, 87.9%; with MOLT-4 leukemia, 145%. Further, the growth in the assay with SR leukemia is 83.3%.

The values above are taken from PubChem BioAssay (NCI).
